Consider 3 compounds from PubChem BioAssay (EPA / NIEHS).

Where “and” joins values, the source holds several entries; their conditions need not be identical. Identical values can stand only once. The source holds several records for some structures; these can differ, active in one and inactive in another. Calls of active or inactive are those of the source. How the source made its calls: active means hit-call score of the fitted dose curve at least 0.9, where 1 is the maximum; inactive means score below 0.9.

The AC50 is the concentration at which the activity in the assay is half-maximal.

Test [1] is described as follows: ATG_M_32_CIS: Attagene CIS-FACTORIAL HepG2 Assay for M32 Transcription Factor (Internal Marker) (AID 2282949).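 Further: background control marker of the multiplexed CIS panel rather than a real target.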 To be noted: HepG2 Attagene cis-factorial M32 reporter, mRNA; actives raise or lower the signal. The procedure, abridged: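 Following 24 h chemical exposure of HepG2 cells transiently expressing cis-promoter reporter constructs, reporter transcript levels were determined by RT-PCR with fluorescent labelling and capillary electrophoresis, then fitted bidirectionally against DMSO.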

Test [2] can be described thus: ATG_M_06_CIS: Attagene CIS-FACTORIAL HepG2 Assay for M06 Transcription Factor (Internal Marker) (AID 2282950). The following applies: HepG2 Attagene CIS-FACTORIAL M06 internal marker reporter; actives raise or lower the signal. In outline:
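Cells (HepG2, transiently carrying cis-driven reporter units) receive chemical for 24 h before RNA isolation. Reporter cDNA is PCR-amplified, FAM-labelled by primer extension, HpaI-digested and sized on a capillary analyser.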

In test [3] the target is Hypoxia-inducible factor 1-alpha (Homo sapiens) (UniProt Q16665). The test is described as follows: ATG_HIF1a_CIS: Attagene CIS-FACTORIAL HepG2 Assay for human Hypoxia Inducible Factor 1 (HIF1A) (AID 2282951). The following applies: HepG2 Attagene cis-factorial HIF1a reporter transcription; actives raise or lower the signal. The procedure, abridged:
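Fluorescence intensity of capillary-separated, 6-FAM-labelled reporter amplicons gives mRNA induction in HepG2 cells carrying transfected cis-promoter reporter units; cells exposed 24 h, responses fitted up or down from DMSO.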

Test [4] concerns the target Hepatocyte nuclear factor 6 (Homo sapiens) (UniProt Q9UBC0). Nature of the test: ATG_HNF6_CIS: Attagene CIS-FACTORIAL HepG2 Assay for human Hepatocyte Nuclear Factor 6 (HNF6) (AID 2282952). To be noted: HepG2 Attagene cis-factorial HNF6 reporter transcription; actives raise or lower the signal. In outline:
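HepG2 cells transiently transfected with cis-element-driven multiple reporter transcription units, dosed 24 h; reporter mRNA quantified by RT-PCR, FAM primer extension, HpaI digestion and capillary electrophoresis; bidirectional fit versus DMSO baseline.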

In test [5] the target is Heat shock factor protein 1 (Homo sapiens) (UniProt Q00613). The test is described as follows: ATG_HSE_CIS: Attagene CIS-FACTORIAL HepG2 Assay for human Heat Shock Transcription Factor 1 (HSE) (AID 2282953). To be noted: HepG2 HSE cis-reporter, Attagene RNA transcription; actives raise or lower the signal. In outline: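 Liver-derived HepG2 cells carry transiently introduced multiple reporter units governed by cis promoters. Reporter RNA measured 24 h post-dose through reverse transcription, PCR amplification, fluorescent labelling and capillary electrophoresis, normalised to DMSO.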
Sequence of Heat shock factor protein 1 (Homo sapiens) (Q00613 whole entry, looked up): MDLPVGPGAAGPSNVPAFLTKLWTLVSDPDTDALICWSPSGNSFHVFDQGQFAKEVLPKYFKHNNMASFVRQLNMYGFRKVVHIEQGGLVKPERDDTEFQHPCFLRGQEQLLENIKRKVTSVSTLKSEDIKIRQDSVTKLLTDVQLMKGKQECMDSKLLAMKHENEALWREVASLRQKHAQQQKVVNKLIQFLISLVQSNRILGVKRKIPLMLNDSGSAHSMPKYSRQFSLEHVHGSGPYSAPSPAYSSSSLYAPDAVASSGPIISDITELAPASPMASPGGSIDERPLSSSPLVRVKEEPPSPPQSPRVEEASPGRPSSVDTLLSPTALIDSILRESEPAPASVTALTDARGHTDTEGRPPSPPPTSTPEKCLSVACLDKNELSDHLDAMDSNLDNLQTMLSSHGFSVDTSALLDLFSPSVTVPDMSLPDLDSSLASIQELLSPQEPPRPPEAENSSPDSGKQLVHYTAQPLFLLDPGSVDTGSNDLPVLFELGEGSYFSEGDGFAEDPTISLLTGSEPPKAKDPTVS

Test [6] is described as follows: ATG_MRE_CIS: Attagene CIS-FACTORIAL HepG2 Assay for human Metal Responsive Element (MRE) (AID 2282954). To be noted: HepG2 MRE cis-reporter transcription, Attagene multiplex; actives raise or lower the signal. The procedure, abridged: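 HepG2 cells transiently transfected with multiple cis-element reporter units measure endogenous MTF1-driven transcription. After 24 h compound exposure, reporter mRNA is quantified by RT-PCR with 6-FAM labelling, HpaI digestion and capillary electrophoresis; bidirectional fits versus DMSO.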

Test [7] can be described thus: ATG_PBREM_CIS: Attagene CIS-FACTORIAL HepG2 Assay for human Phenobarbital-responsive Enhancer Module (PBREM) (AID 2282955). To be noted: HepG2 PBREM cis-reporter, Attagene multiplexed transcription; actives raise or lower the signal. The procedure, abridged:
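Cells were transfected with cis-element reporter units and treated for 24 h, after which RNA was extracted and reporter transcripts measured by RT-PCR and capillary electrophoresis.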

The target of test [8] is Paired box protein Pax-6 (Homo sapiens) (UniProt P26367). The test is described as follows: ATG_Pax6_CIS: Attagene CIS-FACTORIAL HepG2 Assay for human Paired Box 6 (PAX6) (AID 2282956). To be noted: HepG2 CIS-FACTORIAL PAX6 reporter transcription, RNA readout; actives raise or lower the signal. The procedure, abridged: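 Multiplexed cis-reporter HepG2 system; 24 h treatment; reporter mRNA read by RT-PCR/CE fluorescence; bidirectional fit vs DMSO.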
Sequence of Paired box protein Pax-6 (Homo sapiens) (P26367 whole entry, looked up): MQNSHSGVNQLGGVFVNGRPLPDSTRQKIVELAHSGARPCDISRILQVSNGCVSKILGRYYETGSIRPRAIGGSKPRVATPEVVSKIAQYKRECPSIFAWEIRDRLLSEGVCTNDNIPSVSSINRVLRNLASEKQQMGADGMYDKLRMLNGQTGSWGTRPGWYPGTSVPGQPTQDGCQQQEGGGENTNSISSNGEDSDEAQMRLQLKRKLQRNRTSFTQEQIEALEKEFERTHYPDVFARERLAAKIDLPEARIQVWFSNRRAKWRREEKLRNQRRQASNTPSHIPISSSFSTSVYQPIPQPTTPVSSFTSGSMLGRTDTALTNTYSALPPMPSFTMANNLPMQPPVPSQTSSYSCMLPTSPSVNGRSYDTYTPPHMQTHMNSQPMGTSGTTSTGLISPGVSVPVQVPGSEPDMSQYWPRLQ

Test [9] in a line: ATG_PXRE_CIS: Attagene CIS-FACTORIAL HepG2 Assay for human Pregnane X Receptor Element (PXRE) (AID 2282957). The following applies: HepG2 Attagene CIS-FACTORIAL PXRE reporter, mRNA; actives raise or lower the signal. The procedure, abridged:
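HepG2 cells transiently transfected with cis-regulated multiple reporter transcription units; endogenous factor activity measured as reporter mRNA 24 h after dosing. RT-PCR, fluorescent primer extension, HpaI digestion, capillary electrophoresis; bidirectional fit versus DMSO baseline.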

The nature of test [10]: ATG_PPRE_CIS: Attagene CIS-FACTORIAL HepG2 Assay for human Peroxisome Proliferator-activated Response Element (PPRE) (AID 2282958). To be noted: HepG2 PPRE cis-element reporter, Attagene transcription factor profiling; actives raise or lower the signal. In outline:
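In this cell-based multiplex, a PPRE cis element drives a reporter sequence in transiently transfected HepG2 cells. Following 24 h treatment, labeled cDNA amplicons are sized and quantified by capillary electrophoresis, with DMSO defining baseline.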

A short description of test [11]: ATG_RORE_CIS: Attagene CIS-FACTORIAL HepG2 Assay for human RAR-related Orphan Receptor Element (RORE) (AID 2282959). To be noted: HepG2 Attagene cis-factorial RORE reporter, mRNA; actives raise or lower the signal. The procedure, abridged:
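Endogenous factor activity at a cis response element is read as reporter transcript levels in HepG2 cells, 24 h post-dose. Transcripts are quantified by RT-PCR with capillary electrophoresis, and data fitted in both directions against DMSO.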

A short description of test [12]: ATG_Sox_CIS: Attagene CIS-FACTORIAL HepG2 Assay for human SRY-box transcription factor (SOX) (AID 2282960). To be noted: HepG2 Attagene cis-factorial SOX reporter, mRNA; actives raise or lower the signal. The procedure, abridged:
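Measures mRNA induction of a SOX1-associated reporter in HepG2 after 24 h dosing. Fluorescently labelled RT-PCR fragments are separated by capillary electrophoresis, and gain or loss relative to DMSO control is fitted.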

Test [13] addresses Transcription factor Sp1 (Homo sapiens) (UniProt P08047). The test is described as follows: ATG_Sp1_CIS: Attagene CIS-FACTORIAL HepG2 Assay for human Specificity Protein 1 (Sp1) (AID 2282961). To be noted: HepG2 Sp1 cis-reporter transcription, actives raise or lower the signal. The procedure, abridged: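 Cells: HepG2, transiently transfected with cis-regulated multiplexed reporters. Exposure: 24 h. Detection: reporter transcripts amplified, fluorescently labeled, restriction-digested and sized by capillary electrophoresis. Analysis: bidirectional fit relative to DMSO.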

Test [14] in a line: ATG_SREBP_CIS: Attagene CIS-FACTORIAL HepG2 Assay for human Sterol Regulatory Element Binding (SREBP) (AID 2282962). To be noted: HepG2 Attagene cis-factorial SREBP reporter, mRNA; actives raise or lower the signal. In outline:
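mRNA induction of transfected cis-promoter reporters in HepG2 cells, 24 h post-dose. Detection: RT-PCR with 6-FAM-labelled products, HpaI digest, capillary electrophoresis. DMSO served as negative control and baseline.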

Test [15] addresses Signal transducer and activator of transcription 3 (Homo sapiens) (UniProt P40763). The test is described as follows: ATG_STAT3_CIS: Attagene CIS-FACTORIAL HepG2 Assay for human Signal Transducer and Activator of Transcription 3 (STAT3) (AID 2282963). The following applies: HepG2, Attagene cis-factorial STAT3 reporter transcription; actives raise or lower the signal. The procedure, abridged:
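HepG2 cells transiently transfected with cis-element-driven multiple reporter transcription units; after 24 h chemical exposure, reporter mRNA measured by RT-PCR, 6-FAM primer-extension labelling, HpaI digestion and capillary electrophoresis. Bidirectional fitting versus DMSO baseline.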

Test [16] can be described thus: ATG_TA_CIS: Attagene CIS-FACTORIAL HepG2 Assay for human TA Basal Promoter (AID 2282964). To be noted: HepG2 Attagene CIS-factorial TA basal promoter reporter; actives raise or lower the signal. The procedure, abridged:
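Background internal-marker endpoint from a 52-component HepG2 cis-reporter panel. Cells treated 24 h; reporter transcripts quantified via RT-PCR and CE fluorescence against DMSO baseline.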

Test [17] can be described thus: ATG_TCF_b_cat_CIS: Attagene CIS-FACTORIAL HepG2 Assay for human T-Cell-Factor with beta-catenin (TCF/b-cat) (AID 2282965). To be noted: HepG2 TCF/beta-catenin cis-reporter transcription, actives raise or lower the signal. In outline: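 HepG2 cells transiently transfected with multiple cis-promoter-regulated reporter transcription units, so endogenous transcription factor activity is measured. Reporter mRNA read 24 hours after dosing by RT-PCR, fluorescent labelling and capillary electrophoresis; bidirectional fitting against DMSO.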

Test [18] in a line: ATG_TAL_CIS: Attagene CIS-FACTORIAL HepG2 Assay for human TAL Basal Promoter (AID 2282966).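 Further: background control endpoint measuring basal TAL promoter reporter mRNA not a specific factor.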 The following applies: HepG2 Attagene cis-factorial TAL promoter reporter; actives raise or lower the signal. In outline: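 HepG2 cells were transiently transfected with promoter-driven multiplexed reporter units and dosed for 24 h. Reporter mRNA was measured by RT-PCR with capillary electrophoresis fluorescence; bidirectional fits used DMSO as baseline, serving as a background control.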

A short description of test [19]: ATG_TGFb_CIS: Attagene CIS-FACTORIAL HepG2 Assay for human Transforming Growth Factor (TGF) (AID 2282967). The following applies: HepG2 Attagene CIS TGFb reporter, mRNA transcription; actives raise or lower the signal. The procedure, abridged:
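Liver HepG2 line, cis-factorial reporter panel, 24 h dosing. Quantitation: RT-PCR products labeled with 6-FAM, cut with HpaI, resolved by capillary electrophoresis; DMSO-referenced bidirectional analysis.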

Test [20] is described as follows: ATG_VDRE_CIS: Attagene CIS-FACTORIAL HepG2 Assay for human Vitamin D Receptor Element (VDRE) (AID 2282968). To be noted: HepG2 VDRE cis-reporter transcription, actives raise or lower the signal. The procedure, abridged: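 HepG2 cells transiently transfected with cis-element reporter units, dosed 24 h; reporter mRNA measured by RT-PCR, 6-FAM labeling, HpaI digestion and capillary electrophoresis. Activity fitted bidirectionally against DMSO baseline.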

Sequence of Transcription factor Sp1 (Homo sapiens) (P08047 whole entry, looked up): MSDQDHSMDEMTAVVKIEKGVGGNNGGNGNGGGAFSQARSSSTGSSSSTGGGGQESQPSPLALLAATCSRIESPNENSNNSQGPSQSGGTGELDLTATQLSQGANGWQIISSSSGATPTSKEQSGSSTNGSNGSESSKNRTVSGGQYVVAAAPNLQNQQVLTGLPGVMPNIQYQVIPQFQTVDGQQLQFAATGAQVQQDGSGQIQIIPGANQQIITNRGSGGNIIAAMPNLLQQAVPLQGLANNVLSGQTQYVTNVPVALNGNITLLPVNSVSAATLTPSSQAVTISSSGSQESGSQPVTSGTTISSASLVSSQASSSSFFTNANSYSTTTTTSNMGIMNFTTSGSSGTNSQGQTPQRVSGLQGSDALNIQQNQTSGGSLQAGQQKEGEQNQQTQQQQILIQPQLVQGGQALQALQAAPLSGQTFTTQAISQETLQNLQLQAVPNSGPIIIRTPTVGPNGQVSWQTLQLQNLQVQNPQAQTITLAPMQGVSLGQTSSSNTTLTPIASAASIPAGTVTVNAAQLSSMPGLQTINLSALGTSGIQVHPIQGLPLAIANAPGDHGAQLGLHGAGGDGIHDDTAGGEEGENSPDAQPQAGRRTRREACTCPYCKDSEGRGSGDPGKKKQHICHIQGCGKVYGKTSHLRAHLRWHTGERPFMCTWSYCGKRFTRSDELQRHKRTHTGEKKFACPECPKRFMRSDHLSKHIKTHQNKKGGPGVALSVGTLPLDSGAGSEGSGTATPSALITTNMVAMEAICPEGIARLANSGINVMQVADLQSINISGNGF
Sequence of Hepatocyte nuclear factor 6 (Homo sapiens) (Q9UBC0 whole entry, looked up): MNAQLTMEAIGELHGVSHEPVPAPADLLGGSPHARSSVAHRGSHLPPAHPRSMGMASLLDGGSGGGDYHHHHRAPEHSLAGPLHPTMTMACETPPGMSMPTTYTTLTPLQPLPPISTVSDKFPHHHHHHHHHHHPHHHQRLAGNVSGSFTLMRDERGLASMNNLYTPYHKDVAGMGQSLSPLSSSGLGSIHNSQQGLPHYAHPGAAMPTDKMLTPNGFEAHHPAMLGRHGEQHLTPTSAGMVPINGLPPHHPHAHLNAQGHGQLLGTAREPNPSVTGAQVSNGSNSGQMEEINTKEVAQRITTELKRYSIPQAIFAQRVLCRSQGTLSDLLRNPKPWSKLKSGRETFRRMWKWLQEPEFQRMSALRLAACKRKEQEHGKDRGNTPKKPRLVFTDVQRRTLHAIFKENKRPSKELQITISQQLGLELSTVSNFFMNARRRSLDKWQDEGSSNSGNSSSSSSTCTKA
Sequence of Signal transducer and activator of transcription 3 (Homo sapiens) (P40763 whole entry, looked up): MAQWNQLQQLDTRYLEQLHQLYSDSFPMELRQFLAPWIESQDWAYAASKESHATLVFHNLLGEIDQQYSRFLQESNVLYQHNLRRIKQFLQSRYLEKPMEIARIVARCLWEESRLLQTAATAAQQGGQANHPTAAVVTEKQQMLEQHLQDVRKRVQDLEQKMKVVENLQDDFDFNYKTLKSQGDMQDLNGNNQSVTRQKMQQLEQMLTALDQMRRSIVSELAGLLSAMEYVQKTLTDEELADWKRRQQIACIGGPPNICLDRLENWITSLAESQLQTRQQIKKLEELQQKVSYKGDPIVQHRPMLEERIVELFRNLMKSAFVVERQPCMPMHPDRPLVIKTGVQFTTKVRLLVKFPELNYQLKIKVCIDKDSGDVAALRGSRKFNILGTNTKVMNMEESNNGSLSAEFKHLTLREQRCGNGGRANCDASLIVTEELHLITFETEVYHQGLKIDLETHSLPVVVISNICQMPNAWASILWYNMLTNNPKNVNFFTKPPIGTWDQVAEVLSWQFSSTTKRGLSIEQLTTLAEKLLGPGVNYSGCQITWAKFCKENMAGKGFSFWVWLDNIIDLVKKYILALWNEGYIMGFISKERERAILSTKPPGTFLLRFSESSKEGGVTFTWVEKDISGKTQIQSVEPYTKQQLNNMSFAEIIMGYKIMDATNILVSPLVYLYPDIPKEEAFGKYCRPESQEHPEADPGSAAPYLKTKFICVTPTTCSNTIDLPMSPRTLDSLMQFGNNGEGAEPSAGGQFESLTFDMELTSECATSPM
Sequence of Hypoxia-inducible factor 1-alpha (Homo sapiens) (Q16665 whole entry, looked up): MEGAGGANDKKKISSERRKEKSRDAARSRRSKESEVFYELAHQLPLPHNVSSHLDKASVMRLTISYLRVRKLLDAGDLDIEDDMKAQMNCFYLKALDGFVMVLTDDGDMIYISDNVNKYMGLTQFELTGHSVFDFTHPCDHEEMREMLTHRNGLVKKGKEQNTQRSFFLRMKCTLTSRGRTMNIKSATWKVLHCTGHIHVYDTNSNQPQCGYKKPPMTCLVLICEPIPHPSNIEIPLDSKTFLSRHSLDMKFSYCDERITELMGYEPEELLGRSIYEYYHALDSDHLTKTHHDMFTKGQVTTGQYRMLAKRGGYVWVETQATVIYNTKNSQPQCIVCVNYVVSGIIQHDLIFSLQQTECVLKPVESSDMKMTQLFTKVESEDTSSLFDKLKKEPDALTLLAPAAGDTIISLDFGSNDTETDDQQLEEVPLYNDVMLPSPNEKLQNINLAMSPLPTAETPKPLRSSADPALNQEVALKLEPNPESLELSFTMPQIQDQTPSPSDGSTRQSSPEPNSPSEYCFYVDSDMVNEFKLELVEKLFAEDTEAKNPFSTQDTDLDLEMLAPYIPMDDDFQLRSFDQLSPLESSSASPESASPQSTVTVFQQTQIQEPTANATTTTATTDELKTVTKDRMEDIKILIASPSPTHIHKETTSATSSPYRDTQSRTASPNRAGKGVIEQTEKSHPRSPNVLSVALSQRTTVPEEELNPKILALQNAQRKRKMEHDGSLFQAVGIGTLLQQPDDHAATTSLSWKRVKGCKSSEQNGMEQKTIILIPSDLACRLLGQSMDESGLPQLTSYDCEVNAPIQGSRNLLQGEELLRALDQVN

Take `CCCSP(=S)(OCC)Oc1ccc(Cl)cc1Cl` (stereo not drawn): the call in test [1], in test [2], in test [3], in test [4], in [5] and in test [6] was inactive. Besides, the outcome in [7], in test [8], in test [10], in [11], in [12] and in [13] was inactive. Moreover, the outcome in [14], in test [15], in test [16], in [17], in test [18] and in test [20] was inactive. In addition, the AC50 is 2.72 µM (active) in test [9] and 137 µM (active) in test [19].
In the case of `CC1(C)[C@H](C(=O)O[C@H](C#N)c2cccc(Oc3ccccc3)c2)[C@@H]1/C=C(\Cl)C(F)(F)F`, the compound was classed as inactive in test [1], in test [2], in test [3], in test [4], in test [5] and in test [6]. Also, the result in [7], in [8], in [10], in [11], in test [12] and in [13] was inactive. Also, the compound was called inactive in test [14], in [15], in test [16], in [17], in test [18] and in test [19]. Moreover, in [20], the outcome was inactive. Also, the AC50 in test [7] was 1.16 µM (active); in test [9], 384 nM (active) and 683 nM (active); in test [20], 0.502 µM (active).
Turning to `COc1ccc(N)cc1`, the compound was classed as inactive in test [1], in test [2], in test [3], in [4], in test [5] and in test [6]. Besides, the compound was called inactive in [9], in [10], in test [11], in [13], in test [15] and in [16]. The outcome in test [17], in test [18] and in test [19] was inactive. Also, the AC50 in test [3] was 181 µM (active).
